# Rows were chosen to be rich in hits. Some 3.4% of all compounds tested hit in one or more screens of this group.
# APP 5'UTR act = activates APP 5'UTR luciferase reporter; activation, % at 2 µM; hit rate 1% among 190,000; SH-SY5Y APP 5'UTR luciferase reporter, luminescence; zero percent = DMSO vehicle wells;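 active = activation above a set limit, based on mean plus 3 SD of controls, cut at about 140% in these data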
# NF-kB expr up = raises NF-kB expression in human neuronal cells; NF-kB reporter expression; hits give high values; fold change at 12.5 µM; hit rate 1.6% among 190,000; in the data active = fold change above about 3.3
# ssDAF12 agonist = activates DAF-12 receptor from parasite S. stercoralis; HEK293 ssDAF-12/GRIP1 lit1-tk-luc reporter, luminescence; % of 3 µM dafachronic acid response; AID 652126; activation, % at 6.8 µM; hit rate 1% among 370,000;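 active = activation above the mean over all tested compounds plus 3 SD, cut at about 0.9% in these data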;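 also: 0% = DMSO-only wells and 100% = 3 µM delta7-dafachronic acid wells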
# hcDAF12 agonist = activates DAF-12 receptor from parasite H. contortus. HEK293 hcDAF-12 lit1-tk-luc reporter, luminescence; 0% DMSO, 100% Δ7-dafachronic acid. activation, % at 6.8 µM. hit rate 1.4% among 370,000. AID 652067;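 active = activation above the mean of all tested compounds plus 3 SD, cut at about 5.5% in these data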;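 also: 100% = response to 3 µM Δ7-dafachronic acid high control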
# hgDAF-12 ag = hgDAF-12 agonism, primary luciferase screen | HEK293 GAL4-hgDAF12 UAS-luciferase reporter, agonist luminescence; normalized to butyrate control | activation, % at 6.8 µM | hit rate 1.8% among 370,000;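 active = activation above a cutoff set at the mean of all screened compounds plus 3 SD, cut at about 10% in these data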;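 also: 0% = DMSO wells and 100% = sodium butyrate wells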
# LXR ag = LXR-beta agonism as hcDAF-12 counter-screen; shares compounds with hcDAF12 agonist; HEK293 Gal4-LXR tk-luc reporter, luminescence, 24 h; normalized: DMSO 0%, positive control 100%; activation, % at 6.8 µM; 3,400 tested, under 10 active;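 active = mean percent activation of the reporter above a cutoff set as the average over tested compounds plus their standard deviation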
# Target sequence (P55055 whole entry, looked up, the tested form may be a part): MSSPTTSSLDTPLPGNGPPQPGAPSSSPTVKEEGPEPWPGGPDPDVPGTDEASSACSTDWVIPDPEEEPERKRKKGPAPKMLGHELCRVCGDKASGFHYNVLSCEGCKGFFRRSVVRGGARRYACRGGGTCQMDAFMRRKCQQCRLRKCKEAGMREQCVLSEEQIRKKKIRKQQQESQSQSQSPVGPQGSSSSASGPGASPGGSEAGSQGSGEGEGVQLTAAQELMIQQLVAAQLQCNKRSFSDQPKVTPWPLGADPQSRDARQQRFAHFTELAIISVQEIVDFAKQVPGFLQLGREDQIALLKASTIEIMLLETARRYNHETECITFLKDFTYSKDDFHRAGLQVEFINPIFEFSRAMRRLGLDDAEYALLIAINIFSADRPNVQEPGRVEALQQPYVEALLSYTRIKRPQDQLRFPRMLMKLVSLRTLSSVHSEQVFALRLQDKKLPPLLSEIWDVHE
# hcDAF12 conf = confirmation of H. contortus DAF-12 agonists. shares compounds with hcDAF12 agonist. HEK293 hcDAF-12 lit1-tk-luc reporter, luminescence; % of Δ7-dafachronic acid response. activation, % at 6.8 µM. hit rate 61% among 3,400;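 active = mean activation across triplicate tests above the threshold derived from the earlier primary screen, cut at about 5.5% in these data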;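 also: 0% = DMSO only wells and 100% = 3 µM Δ7-dafachronic acid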
# * hit, by the source's call; · = no result shown.
SMILES,APP 5'UTR act,NF-kB expr up,ssDAF12 agonist,hcDAF12 agonist,hgDAF-12 ag,LXR ag,hcDAF12 conf
COc1ccc(/C=N/Nc2nonc2N)cc1,11,1.7,-2,-1,2,·,·
CN1C(=O)C(=O)N2C(=C[C@]3(c4c[nH]c5ccccc45)c4ccccc4N[C@H]23)C1=O,·,·,0,4,2,·,·
N#Cc1ccccc1NCCCN1CCC(C(O)(c2ccccc2)c2ccccc2)CC1,·,·,-1,4,1,·,·
COc1ccc(N=Cc2c(O)[nH]c3ccccc23)cc1,181*,4.9*,1.1*,6.9*,13*,2,11*
CCCc1nc2c(C)cc(Br)cn2c1Cc1ccccc1,·,·,1.0*,11*,7,1,7.4*
CCOC(=O)N1CCN(C(=O)C[C@H]2C[C@@]3(C(=O)OC)C(=C[C@H](C(C)C)O[C@@H]3C3CC3)N(Cc3ccc4c(c3)OCO4)C2=O)CC1,·,·,-1,1,-3,·,·
CCC(C)c1ccc(O)c(NC(=O)c2cccnc2)c1 (configuration not stated),4,0.97,0,0,2,·,·
O=C(/C=C\Nc1cccc(F)c1)c1cccs1,189*,7.7*,1.5*,9.8*,8,2,18*
N#CC(c1ccccc1O)N1N=C(c2ccccc2)CC1c1ccccc1 (configuration not stated),·,·,1.6*,9.2*,8,1,7.3*
COC(=O)N[C@H](C(=O)N[C@@H](Cc1ccccc1)[C@@H](O)CN(Cc1ccc(-c2ccccn2)cc1)NC(=O)[C@@H](NC(=O)OC)C(C)(C)C)C(C)(C)C,·,·,-1,-3,1,·,·
O=C(O)CCSc1ncnc2sc(-c3ccccc3)cc12,·,·,-3,-5,-14,·,·
O=C(NCCc1c[nH]c2ccccc12)c1cnccn1,10,1.5,3.4*,6.7*,3,0,4
O=C(NCCc1c[nH]c2ccccc12)c1cnc2sccn2c1=O,24,1.5,1.4*,8.6*,10,1,8.9*
CN1/C(=C/C(=O)c2cccs2)Sc2ccccc21,103,5.3*,4.5*,22*,18*,2,24*
Cc1cc(NS(=O)(=O)c2ccc(NC(=O)CSc3nc4sc(C)c(C)c4c(=O)n3Cc3ccco3)cc2)nc(C)n1,·,·,0,-2,-2,·,·
O=C(NNc1nc2c(F)cccc2s1)c1ccc(F)cc1,5,1,1.3*,3,2,·,·
Cc1ccccc1CN1CCCCC(NC(=O)c2ccc(COc3ccccc3)cc2)C1=O (configuration not stated),·,·,-2,-7,-7,·,·
N#C/C(=C\c1ccc[nH]1)C(=O)Nc1ccccc1Cl,·,·,1.2*,11*,5,1,12*
COc1cc2c(cc1OC)C(c1ccccc1)=NCC2,-12,1,-1,7.8*,0,0,0
O=C(NC(=Nc1nc2ccccc2o1)NC(=O)c1ccccc1)c1ccccc1,78,1.5,-1,1,3,·,·
C/C(=N\NC(=O)c1n[nH]c2c1CCC2)c1ccco1,·,·,0,11*,8,1,5
Cc1ccc(NC(=O)c2nsc(Cl)c2Cl)cc1,·,·,2.1*,13*,11*,2,14*
COc1cc(C(C#N)N2N=C(c3ccccc3)CC2c2ccccc2)ccc1O (configuration not stated),94,2.3,1.4*,7.9*,12*,0,3
Cc1ccccc1NC(=O)[C@@H]1CCCN1S(=O)(=O)c1cccc2cccnc12,·,·,-1,-2,-1,·,·
COc1cc2c(cc1NC(=O)C(C)Sc1cccc[n+]1[O-])oc1ccccc12 (configuration not stated),36,1.8,0,9.6*,7,0,6
SMILES,APP 5'UTR act,NF-kB expr up,ssDAF12 agonist,hcDAF12 agonist,hgDAF-12 ag,LXR ag,hcDAF12 conf
CN(C)CCN(C(=O)c1cccs1)c1nc2cc3c(cc2s1)OCCO3,·,·,1.4*,7.0*,4,0,2
Oc1ccc(-c2nccc(-c3cccs3)n2)cc1,83,2.9,1.0*,12*,14*,1,11*
CC(C)c1ccccc1NC(=O)COC(=O)Cc1c[nH]c2ccccc12,-3,1.1,1.3*,7.9*,3,0,4
CC(C)(C)NC(=O)NC(=O)COc1ccc(Br)cc1Br,151*,5.1*,0,6.6*,17*,2,9.5*
Cc1cc(Br)ccc1OCCCN1CCC(C(O)(c2ccccc2)c2ccccc2)CC1,·,·,-1,0,2,·,·
CCNc1ccc(C(=O)OCC(=O)NCCN2C(=O)CSC2=O)cc1[N+](=O)[O-],8,1.2,-2,0,2,·,·
CCOC(=O)c1cccc(NC(=O)CN(C)S(=O)(=O)c2cc3ccccc3s2)c1,·,·,-2,-2,-1,·,·
Cc1cccc(C2c3[nH]c4ccccc4c3CCN2C(=O)Cc2nc(-c3ccccc3)n[nH]2)n1 (configuration not stated),-4,·,0,2,-1,·,·
O=C1N=c2ccccc2=C1c1sc(=S)n(NC(=O)c2cccc(O)c2)c1O,-6,1,0,3,-2,·,·
O=C(O)c1ccc(C#Cc2cccc(F)c2)cn1,·,·,-1,-2,0,·,·
O=C(/C=C/c1ccccc1O)c1ccc(Cl)cc1,25,1.9,1,6.8*,9,0,4
Cc1c(C(=O)Nc2nc3ccccc3[nH]2)oc2c(Cl)cccc12,47,1.7,1.0*,8.7*,3,1,9.2*
Cc1cc2oc(C(=O)Nc3nonc3C)c(C)c2cc1C,·,·,-1,4,8,·,·
Cc1cc2ncc(-c3cccs3)nc2cc1C,·,·,2.1*,15*,18*,3,18*
CC(=O)CC[C@@H]1CC[C@]2(CCCN(C(=O)c3ccco3)C2)O1,·,·,0,0,0,·,·
O=C(C1CCN(S(=O)(=O)c2ccc3[nH]c(=O)oc3c2)CC1)N1CCCN(Cc2ccccc2)CC1,·,·,-1,-1,6,·,·
CCCCN1CN2Cc3ccc(C)cc3C2CS1(=O)=O (configuration not stated),·,·,-1,-1,-2,·,·
Cc1ccc(C(=O)CSC2=C(C#N)C(c3ccco3)C3=C(CCCC3=O)N2)cc1 (configuration not stated),-46,1.6,-1,-1,2,·,·
CCc1cc(C(=O)COc2ccc(F)cc2)c(O)cc1O,-9,1.7,-1,0,4,·,·
COc1ccccc1/C=C/C(=O)c1ccc(Cl)cc1,19,1.6,-1,-1,4,·,·

# Screening results from PubChem.
